In PubChem BioAssay (EPA / NIEHS):
Inconclusive results are not listed. Calls of active or inactive are those of the source. Rule for the calls: active = hit-call score of the fitted dose curve at least 0.9, where 1 is the maximum; inconclusive = response in the unintended direction; inactive = score below 0.9.

read-out: xenobiotic metabolism (CYP2C9), CYP2C9 (gene 1559); test: CLD_CYP2C9_6hr: CellzDirect (CLD) Gene Expression Assay for xenobiotic metabolism (CYP2C9) at 6 hours (AID 2283664)
Experimental: CLD_6hr is a cell-based, multiplexed-readout assay that uses hepatocyte, a human liver primary cell, with measurements taken at 6 hours after chemical dosing in a 96-well plate.CLD_CYP2C9_6hr is one of 16 assay component(s) measured or calculated from the CLD_6hr assay. It is designed to make measurements of mRNA induction, a form of inducible reporter, as detected with chemiluminescence signals by Quantitative Nuclease Protection Assay (qNPA) technology.Data from the assay component CLD_CYP2C9_6hr was analyzed at the endpoint, CLD_CYP2C9_6hr, in the positive analysis fitting direction relative to DMSO as the negative control and baseline of activity. Using a type of inducible reporter, gain-of-signal activity can be used to understand changes in the reporter gene as they relate to the gene CYP2C9. Furthermore, this assay endpoint can be referred to as a primary readout. To generalize the intended target to other relatable targets, this assay endpoint is annotated to the cyp intended target family, where subfamily is xenobiotic metabolism.
Human hepatocyte cultures were treated daily for two consecutive days with fresh dosing solutions containing appropriate concentrations of the 320 ToxCast chemicals (chemical identities were blinded to CellzDirect and other ToxCast collaborators), vehicle control (0.2% DMSO), and positive control inducers as summarized in Table 1. Due to the large number of treatment groups and chemicals examined, the ToxCast chemicals were divided into two groups (spanning two independent cultures of hepatocytes from separate donor preparations (Hu778: ToxCast plates 1 and 2; Hu776: ToxCast plates 3 and 4). Each preparation of human hepatocyte cultures was treated with respective vehicle control, medium only control, set of six positive controls/reference chemicals for the five hepatic receptor pathways, and a subset of eight of the ToxCast chemicals (indoxacarb, pyrithiobac-sodium, norflurazon, cyhalofop-butyl, methomyl, thiram, acetochlor, and propiconazole). These replicate data, coupled with internal replicates designed within the blinded ToxCast chemical library, provided additional data to evaluate interindividual differences between hepatocyte preparations and their potential impact on chemical profiles.Cell morphology and integrity were evaluated using phase-contrast microscopy as an indicator of hepatocyte cell health (Tyson & Green, 1987). Cultures for each treatment group (i.e., media, vehicle [0.2% DMSO], positive control inducers [multiple concentrations], and the ToxCast chemicals [multiple concentrations]) were observed and cell morphology was assessed relative to vehicle control cultures at each harvest time point (0, 6, 24, or 48 h). […] Images were evaluated at the conclusion of the study to assess changes in cell integrity and account for the effects of chemical exposure on uncharacteristic changes in concentration-dependent gene expression profiles. The results from these determinations of apparent cytotoxicity were annotated (yes/no) alongside the corresponding qNPA data for reference.At the conclusion of each treatment period, hepatocyte cultures (96-well) were washed with 1 volume of HBSS, lysed by addition of 25 ul ArrayPlate lysis buffer (HTG, Tucson, AZ), and 70 ul/well of Denaturation Oil, denatured by incubation at 95C for 10 min, and frozen at approximately -70C until analysis by nuclease protection assay (qNPA) (Roberts et al., 2007). For qNPA analysis, cell lysates were thawed at 50C for approximately 30 min, qNPA probes were added, and samples were incubated at 95C for 10 min to begin the detection process by denaturing the target RNA, dissociating the duplexes and secondary structure hybridization. At the conclusion of the hybridization period, S1 nuclease reagent was added to each sample to digest all nonprotected nucleotides at 50C for 60-90 min. […]

**Q.** `Nc1c(Cl)c(F)nc(OCC(=O)O)c1Cl` was tested. Which outcome did it give?
**A.** inactive

**Q.** How did the outcome turn out when `COCC(=O)N(c1c(C)cccc1C)C(C)C(=O)OC` (stereo not given) was run?
**A.** inactive

**Q.** With `CCCCC(C#N)(Cn1cncn1)c1ccc(Cl)cc1` (stereo not given) as the molecule, how does the outcome read?
**A.** inactive

**Q.** With `CCNC(=O)NC(=O)C(C#N)=NOC` as the molecule, how does the outcome read?
**A.** inactive

**Q.** Which outcome does the source give for `C=CCOC(=O)C(C)(C)OC(=O)c1cc(-n2c(=O)cc(C(F)(F)F)n(C)c2=O)ccc1Cl` here?
**A.** inactive

**Q.** `N#Cc1c[nH]cc1-c1cccc2c1OC(F)(F)O2` was tested. Which outcome did it give?
**A.** inactive

**Q.** With `Nc1c(Cl)c(Cl)nc(C(=O)O)c1Cl` as the molecule, how does the outcome read?
**A.** inactive

**Q.** For `CC(C)N1C(=O)c2ccccc2NS1(=O)=O`, which outcome is on record?
**A.** inactive

**Q.** How did the outcome turn out when `COP(=O)(OC)O/C(C)=C/C(=O)N(C)C` was run?
**A.** inactive

**Q.** Which outcome does the source give for `CS(=O)(=O)c1cc(C(F)(F)F)ccc1C(=O)c1cnoc1C1CC1` here?
**A.** inactive

**Q.** With `COCC(C)N(C(=O)CCl)c1c(C)csc1C` (stereo not given) as the molecule, how does the outcome read?
**A.** inactive

**Q.** With `COC(=O)NS(=O)(=O)c1ccc(N)cc1` as the molecule, how does the outcome read?
**A.** inactive

**Q.** With `CC(C)=CC1C(C(=O)OCc2coc(Cc3ccccc3)c2)C1(C)C` (stereo not given) as the molecule, how does the outcome read?
**A.** inactive

**Q.** How did the outcome turn out when `CCNP(=S)(OC)O/C(C)=C/C(=O)OC(C)C` (stereo not given) was run?
**A.** inactive

**Q.** How did the outcome turn out when `CN=C=S` was run?
**A.** inactive

**Q.** For `O=C(O)c1c(Cl)ccc2cc(Cl)cnc12`, which outcome is on record?
**A.** inactive

**Q.** How did the outcome turn out when `OC(c1ccc(Cl)cc1)(c1ccc(Cl)cc1)C(Cl)(Cl)Cl` was run?
**A.** inactive

**Q.** Which outcome does the source give for `CCC(C)n1c(=O)[nH]c(C)c(Br)c1=O` (stereo not given) here?
**A.** inactive

**Q.** For `O=C1C2CC=CCC2C(=O)N1SC(Cl)(Cl)Cl` (stereo not given), which outcome is on record?
**A.** inactive

**Q.** For `CCOP(=O)(OCC)Oc1nc(Cl)c(Cl)cc1Cl`, which outcome is on record?
**A.** inactive

**Q.** With `CC1(C)C(C(=O)OC(C#N)c2cccc(Oc3ccccc3)c2)C1(C)C` (stereo not given) as the molecule, how does the outcome read?
**A.** inactive

**Q.** Which outcome does the source give for `CO/N=C(/C1=NOCCO1)c1ccccc1Oc1ncnc(Oc2ccccc2Cl)c1F` here?
**A.** inactive

**Q.** With `CCOc1nc(C(Cl)(Cl)Cl)ns1` as the molecule, how does the outcome read?
**A.** inactive

**Q.** How did the outcome turn out when `CC(C)N1C(=O)N(c2ccccc2)CSC1=NC(C)(C)C` was run?
**A.** inactive

**Q.** `CS(=O)(=O)c1ccc(C(=O)C2C(=O)CCCC2=O)c([N+](=O)[O-])c1` was tested. Which outcome did it give?
**A.** inactive

**Q.** `CCOP(=S)(OCC)Oc1nc(Cl)n(C(C)C)n1` was tested. Which outcome did it give?
**A.** inactive

**Q.** For `COc1cc(OC)nc(NC(=O)NS(=O)(=O)c2ncccc2OCC(F)(F)F)n1`, which outcome is on record?
**A.** inactive

**Q.** How did the outcome turn out when `Cc1nc(N(C)C)nc(OC(=O)N(C)C)c1C` was run?
**A.** inactive

**Q.** With `CC1(C)CCC(=Cc2ccc(Cl)cc2)C1(O)Cn1cncn1` (stereo not given) as the molecule, how does the outcome read?
**A.** inactive

**Q.** How did the outcome turn out when `CSC(=O)c1c(C(F)F)nc(C(F)(F)F)c(C(=O)SC)c1CC(C)C` was run?
**A.** inactive

**Q.** With `N#Cc1c(Cl)cccc1Cl` as the molecule, how does the outcome read?
**A.** inactive

**Q.** How did the outcome turn out when `COc1ccc(-c2ccccc2)cc1NNC(=O)OC(C)C` was run?
**A.** inactive

**Q.** For `CCOc1nc(F)cc2nc(S(=O)(=O)Nc3c(Cl)cccc3Cl)nn12`, which outcome is on record?
**A.** inactive

**Q.** How did the outcome turn out when `Cc1ccc(N=CN(C)C=Nc2ccc(C)cc2C)c(C)c1` was run?
**A.** inactive

**Q.** With `COc1cc(Cl)c(OC)cc1Cl` as the molecule, how does the outcome read?
**A.** inactive
